Drawing on ChEMBL document CHEMBL2218924, “A broad activity screen in support of a chemogenomic map for kinase signalling research and drug discovery” (Biochem J, 2013), this text covers residual activity for four molecules.

The target in experiment [1] is T1, Muscle, skeletal receptor tyrosine-protein kinase (Homo sapiens) (UniProt O15146).
T1 sequence (whole entry): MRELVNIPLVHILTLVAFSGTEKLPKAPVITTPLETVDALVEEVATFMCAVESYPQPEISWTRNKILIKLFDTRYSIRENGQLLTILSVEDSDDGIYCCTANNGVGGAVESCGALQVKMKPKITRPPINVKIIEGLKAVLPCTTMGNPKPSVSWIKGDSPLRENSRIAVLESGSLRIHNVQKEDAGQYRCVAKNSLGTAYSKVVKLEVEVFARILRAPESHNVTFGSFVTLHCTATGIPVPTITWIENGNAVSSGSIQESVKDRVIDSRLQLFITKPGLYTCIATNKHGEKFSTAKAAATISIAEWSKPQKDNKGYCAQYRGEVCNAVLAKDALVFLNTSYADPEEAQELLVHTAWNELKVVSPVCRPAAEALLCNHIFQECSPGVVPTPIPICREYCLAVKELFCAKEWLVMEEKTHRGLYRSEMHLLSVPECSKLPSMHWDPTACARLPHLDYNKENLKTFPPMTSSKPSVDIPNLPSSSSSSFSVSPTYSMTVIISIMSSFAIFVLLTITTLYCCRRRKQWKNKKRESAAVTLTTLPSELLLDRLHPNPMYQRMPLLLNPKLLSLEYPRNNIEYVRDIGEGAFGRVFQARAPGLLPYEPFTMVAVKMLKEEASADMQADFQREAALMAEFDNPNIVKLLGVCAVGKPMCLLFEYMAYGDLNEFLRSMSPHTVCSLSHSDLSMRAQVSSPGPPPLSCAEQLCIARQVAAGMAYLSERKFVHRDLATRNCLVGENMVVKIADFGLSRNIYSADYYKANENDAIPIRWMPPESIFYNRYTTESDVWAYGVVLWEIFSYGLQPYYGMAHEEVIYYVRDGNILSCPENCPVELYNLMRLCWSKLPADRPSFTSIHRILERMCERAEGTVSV
As to conditions: at 1 µM.

Experiment [2] addresses T1, Muscle, skeletal receptor tyrosine-protein kinase (Homo sapiens). The settings on record: at 10 µM.
The target in experiment [3] is T2, Serine/threonine-protein kinase Nek11 (Homo sapiens) (UniProt Q8NG66).
T2 sequence (whole entry): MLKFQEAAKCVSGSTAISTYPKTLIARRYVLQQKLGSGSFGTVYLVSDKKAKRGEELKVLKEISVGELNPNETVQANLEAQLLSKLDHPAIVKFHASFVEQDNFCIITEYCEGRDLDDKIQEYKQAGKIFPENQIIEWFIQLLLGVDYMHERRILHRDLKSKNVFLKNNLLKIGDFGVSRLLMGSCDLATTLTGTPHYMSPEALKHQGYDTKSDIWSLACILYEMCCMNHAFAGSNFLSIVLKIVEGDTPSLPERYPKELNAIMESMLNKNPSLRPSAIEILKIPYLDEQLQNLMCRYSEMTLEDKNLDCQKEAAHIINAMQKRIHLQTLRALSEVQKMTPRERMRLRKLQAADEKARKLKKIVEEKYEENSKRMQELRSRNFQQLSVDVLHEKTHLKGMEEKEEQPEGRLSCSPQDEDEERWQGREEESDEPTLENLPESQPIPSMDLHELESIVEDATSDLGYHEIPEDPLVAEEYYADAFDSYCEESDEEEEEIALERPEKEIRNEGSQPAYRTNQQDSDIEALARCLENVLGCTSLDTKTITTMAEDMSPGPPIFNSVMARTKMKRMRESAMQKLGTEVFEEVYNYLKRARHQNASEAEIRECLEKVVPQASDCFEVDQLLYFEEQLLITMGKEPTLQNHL
The settings on record: at 1 µM.

Experiment [4] addresses T2, Serine/threonine-protein kinase Nek11 (Homo sapiens). The settings on record: at 10 µM.
For experiment [5], the target named is T3, Serine/threonine-protein kinase Nek2 (Homo sapiens) (UniProt P51955).
T3 sequence (whole entry): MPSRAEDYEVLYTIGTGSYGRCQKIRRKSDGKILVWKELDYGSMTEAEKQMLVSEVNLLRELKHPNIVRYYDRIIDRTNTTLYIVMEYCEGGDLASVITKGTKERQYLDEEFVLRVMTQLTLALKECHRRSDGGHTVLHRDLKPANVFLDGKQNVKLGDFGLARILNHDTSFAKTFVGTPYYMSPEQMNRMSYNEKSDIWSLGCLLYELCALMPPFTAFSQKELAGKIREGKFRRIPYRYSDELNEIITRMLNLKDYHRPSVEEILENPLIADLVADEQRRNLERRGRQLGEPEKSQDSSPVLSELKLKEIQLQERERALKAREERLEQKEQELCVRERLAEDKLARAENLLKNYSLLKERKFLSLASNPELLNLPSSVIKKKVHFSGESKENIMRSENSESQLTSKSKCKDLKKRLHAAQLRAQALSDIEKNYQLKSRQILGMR
The settings on record: at 1 µM.

The target of experiment [6] is T3, Serine/threonine-protein kinase Nek2 (Homo sapiens). As to conditions: at 10 µM.
In experiment [7] the target is T4, Serine/threonine-protein kinase Nek3 (Homo sapiens) (UniProt P51956).
T4 sequence (whole entry): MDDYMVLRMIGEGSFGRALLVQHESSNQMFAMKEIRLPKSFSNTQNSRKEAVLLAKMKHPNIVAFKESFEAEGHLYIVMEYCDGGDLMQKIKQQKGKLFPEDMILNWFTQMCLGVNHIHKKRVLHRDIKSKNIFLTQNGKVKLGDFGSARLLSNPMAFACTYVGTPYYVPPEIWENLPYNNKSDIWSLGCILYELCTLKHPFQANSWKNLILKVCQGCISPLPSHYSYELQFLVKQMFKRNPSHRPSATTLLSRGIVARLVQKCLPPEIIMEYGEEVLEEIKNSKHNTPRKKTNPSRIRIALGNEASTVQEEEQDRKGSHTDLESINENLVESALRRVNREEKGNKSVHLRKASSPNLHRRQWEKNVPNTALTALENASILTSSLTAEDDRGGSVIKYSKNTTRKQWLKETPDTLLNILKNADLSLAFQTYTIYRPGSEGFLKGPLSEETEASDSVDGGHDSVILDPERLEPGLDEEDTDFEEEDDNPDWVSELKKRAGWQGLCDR
The settings on record: at 1 µM.

For experiment [8], the target named is T4, Serine/threonine-protein kinase Nek3 (Homo sapiens). As to conditions: at 10 µM.
In experiment [9] the target is Serine/threonine-protein kinase tousled-like 2 (Homo sapiens) (UniProt Q86UE8). The settings on record: at 1 µM.
For experiment [10] the target is unchanged. The settings on record: at 10 µM.
Experiment [11] has as its target T5, Testis-specific serine/threonine-protein kinase 1 (Homo sapiens) (UniProt Q9BXA7).
T5 sequence (whole entry): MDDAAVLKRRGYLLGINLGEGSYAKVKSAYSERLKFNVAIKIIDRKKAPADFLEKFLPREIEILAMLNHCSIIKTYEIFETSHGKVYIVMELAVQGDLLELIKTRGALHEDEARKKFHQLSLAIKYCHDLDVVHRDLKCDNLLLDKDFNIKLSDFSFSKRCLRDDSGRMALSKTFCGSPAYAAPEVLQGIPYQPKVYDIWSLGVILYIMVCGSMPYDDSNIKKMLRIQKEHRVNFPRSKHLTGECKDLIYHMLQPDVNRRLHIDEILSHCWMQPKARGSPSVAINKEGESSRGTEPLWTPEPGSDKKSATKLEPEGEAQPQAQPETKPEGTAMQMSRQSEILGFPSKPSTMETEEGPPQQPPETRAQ
As to conditions: at 1 µM.

In experiment [12] the target is T5, Testis-specific serine/threonine-protein kinase 1 (Homo sapiens). As to conditions: at 10 µM.
Experiment [13] deals with T6, Testis-specific serine/threonine-protein kinase 2 (Homo sapiens) (UniProt Q96PF2).
T6 sequence (whole entry): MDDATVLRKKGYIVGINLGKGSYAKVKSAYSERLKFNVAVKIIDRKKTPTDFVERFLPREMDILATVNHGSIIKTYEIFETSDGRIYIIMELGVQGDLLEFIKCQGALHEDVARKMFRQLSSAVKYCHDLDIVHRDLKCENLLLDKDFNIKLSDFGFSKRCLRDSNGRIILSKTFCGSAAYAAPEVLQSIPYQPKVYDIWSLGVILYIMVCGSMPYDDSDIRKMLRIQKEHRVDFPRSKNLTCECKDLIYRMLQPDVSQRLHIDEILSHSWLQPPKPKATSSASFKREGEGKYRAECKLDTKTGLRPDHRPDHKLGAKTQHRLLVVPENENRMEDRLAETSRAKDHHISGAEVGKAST
As to conditions: at 10 µM.

Experiment [14] addresses T7, Tyrosine-protein kinase Tec (Homo sapiens) (UniProt P42680).
T7 sequence (whole entry): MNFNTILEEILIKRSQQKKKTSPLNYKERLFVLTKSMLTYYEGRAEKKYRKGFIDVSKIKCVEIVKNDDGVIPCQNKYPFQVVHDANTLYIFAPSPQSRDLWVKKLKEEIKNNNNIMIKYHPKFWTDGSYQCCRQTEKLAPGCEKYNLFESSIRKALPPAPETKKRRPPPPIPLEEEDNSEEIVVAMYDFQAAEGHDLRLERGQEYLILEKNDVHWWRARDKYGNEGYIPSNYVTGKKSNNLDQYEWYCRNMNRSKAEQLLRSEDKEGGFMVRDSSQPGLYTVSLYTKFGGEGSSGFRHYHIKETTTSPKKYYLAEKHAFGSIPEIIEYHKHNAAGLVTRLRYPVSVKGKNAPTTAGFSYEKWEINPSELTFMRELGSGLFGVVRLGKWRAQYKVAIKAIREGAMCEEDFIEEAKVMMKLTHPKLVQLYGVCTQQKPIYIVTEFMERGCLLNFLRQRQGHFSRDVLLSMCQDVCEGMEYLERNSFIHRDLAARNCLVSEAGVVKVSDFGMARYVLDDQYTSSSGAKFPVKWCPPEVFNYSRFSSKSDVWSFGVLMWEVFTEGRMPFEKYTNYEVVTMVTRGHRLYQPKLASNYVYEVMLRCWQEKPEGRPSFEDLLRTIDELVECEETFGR
As to conditions: at 1 µM.

The target in experiment [15] is T7, Tyrosine-protein kinase Tec (Homo sapiens). As to conditions: at 10 µM.
Experiment [16] has as its target Angiopoietin-1 receptor (Homo sapiens) (UniProt Q02763). As to conditions: at 1 µM.
The target is the same in experiment [17]. As to conditions: at 10 µM.
The target in experiment [18] is High affinity nerve growth factor receptor (Homo sapiens) (UniProt P04629). The settings on record: at 1 µM.
The target is the same in experiment [19]. As to conditions: at 10 µM.
The target in experiment [20] is BDNF/NT-3 growth factors receptor (Homo sapiens) (UniProt Q16620). The settings on record: at 1 µM.
Chain of BDNF/NT-3 growth factors receptor (Homo sapiens) (Q16620 32-822 limits assumed): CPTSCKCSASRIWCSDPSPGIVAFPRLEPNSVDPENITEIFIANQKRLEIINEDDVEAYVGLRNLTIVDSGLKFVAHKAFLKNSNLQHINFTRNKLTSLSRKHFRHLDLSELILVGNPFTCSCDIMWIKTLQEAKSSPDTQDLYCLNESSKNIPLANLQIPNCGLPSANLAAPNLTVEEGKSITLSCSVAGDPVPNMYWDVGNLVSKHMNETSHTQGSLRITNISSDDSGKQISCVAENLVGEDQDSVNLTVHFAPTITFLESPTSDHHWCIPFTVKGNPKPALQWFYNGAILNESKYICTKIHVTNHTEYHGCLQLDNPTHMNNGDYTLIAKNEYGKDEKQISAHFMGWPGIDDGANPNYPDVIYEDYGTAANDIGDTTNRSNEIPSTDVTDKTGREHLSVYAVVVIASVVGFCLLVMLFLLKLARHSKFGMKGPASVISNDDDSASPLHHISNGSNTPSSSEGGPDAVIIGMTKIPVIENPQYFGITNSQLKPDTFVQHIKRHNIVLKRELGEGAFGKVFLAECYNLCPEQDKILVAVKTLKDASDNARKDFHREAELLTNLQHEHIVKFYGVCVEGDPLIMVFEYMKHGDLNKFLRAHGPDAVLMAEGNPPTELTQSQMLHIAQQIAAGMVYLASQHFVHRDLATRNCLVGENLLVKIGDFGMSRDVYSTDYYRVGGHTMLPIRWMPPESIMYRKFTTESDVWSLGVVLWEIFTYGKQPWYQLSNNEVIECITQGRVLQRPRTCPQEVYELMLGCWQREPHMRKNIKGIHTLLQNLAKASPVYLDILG

Chain of Serine/threonine-protein kinase tousled-like 2 (Homo sapiens) (Q86UE8 whole entry, looked up): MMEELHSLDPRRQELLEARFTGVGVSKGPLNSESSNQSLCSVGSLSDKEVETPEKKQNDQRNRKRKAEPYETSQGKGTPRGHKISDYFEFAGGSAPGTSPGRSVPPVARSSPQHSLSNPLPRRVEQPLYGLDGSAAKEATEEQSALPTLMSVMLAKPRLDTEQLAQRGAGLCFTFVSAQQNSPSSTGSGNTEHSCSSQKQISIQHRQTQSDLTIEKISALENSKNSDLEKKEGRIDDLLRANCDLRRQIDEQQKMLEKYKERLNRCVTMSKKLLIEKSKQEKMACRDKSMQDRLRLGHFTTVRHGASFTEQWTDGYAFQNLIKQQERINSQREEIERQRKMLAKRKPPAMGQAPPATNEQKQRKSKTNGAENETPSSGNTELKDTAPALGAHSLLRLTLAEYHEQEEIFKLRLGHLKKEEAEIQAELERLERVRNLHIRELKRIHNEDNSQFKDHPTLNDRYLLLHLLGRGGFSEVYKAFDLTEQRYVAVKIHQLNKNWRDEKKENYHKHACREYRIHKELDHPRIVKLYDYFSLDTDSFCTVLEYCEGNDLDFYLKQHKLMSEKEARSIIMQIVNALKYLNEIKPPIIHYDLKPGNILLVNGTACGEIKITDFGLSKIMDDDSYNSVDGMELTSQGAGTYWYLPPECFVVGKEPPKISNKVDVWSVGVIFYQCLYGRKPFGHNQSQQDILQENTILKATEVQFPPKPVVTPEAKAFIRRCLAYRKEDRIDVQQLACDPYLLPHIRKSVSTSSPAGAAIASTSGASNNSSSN
Chain of High affinity nerve growth factor receptor (Homo sapiens) (P04629 33-796 limits assumed): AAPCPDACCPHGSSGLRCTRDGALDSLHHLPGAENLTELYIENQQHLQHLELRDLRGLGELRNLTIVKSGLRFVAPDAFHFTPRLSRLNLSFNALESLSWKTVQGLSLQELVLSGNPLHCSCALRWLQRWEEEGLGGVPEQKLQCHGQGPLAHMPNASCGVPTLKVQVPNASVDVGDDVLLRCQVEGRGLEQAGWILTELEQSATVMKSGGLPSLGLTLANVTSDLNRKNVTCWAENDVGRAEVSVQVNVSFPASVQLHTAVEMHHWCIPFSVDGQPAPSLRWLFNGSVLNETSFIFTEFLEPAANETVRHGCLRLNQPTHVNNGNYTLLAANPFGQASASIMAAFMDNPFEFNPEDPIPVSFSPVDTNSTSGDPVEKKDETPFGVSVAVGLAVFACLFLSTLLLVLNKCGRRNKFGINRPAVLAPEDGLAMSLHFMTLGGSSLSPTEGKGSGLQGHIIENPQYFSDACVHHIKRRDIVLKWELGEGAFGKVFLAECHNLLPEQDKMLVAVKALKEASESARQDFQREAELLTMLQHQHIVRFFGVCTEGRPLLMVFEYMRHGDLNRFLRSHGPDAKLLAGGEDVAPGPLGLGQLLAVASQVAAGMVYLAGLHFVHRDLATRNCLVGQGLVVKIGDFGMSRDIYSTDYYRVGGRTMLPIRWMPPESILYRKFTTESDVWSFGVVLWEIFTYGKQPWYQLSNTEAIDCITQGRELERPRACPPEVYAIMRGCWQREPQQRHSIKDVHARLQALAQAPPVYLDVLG
Chain of Angiopoietin-1 receptor (Homo sapiens) (Q02763 whole entry): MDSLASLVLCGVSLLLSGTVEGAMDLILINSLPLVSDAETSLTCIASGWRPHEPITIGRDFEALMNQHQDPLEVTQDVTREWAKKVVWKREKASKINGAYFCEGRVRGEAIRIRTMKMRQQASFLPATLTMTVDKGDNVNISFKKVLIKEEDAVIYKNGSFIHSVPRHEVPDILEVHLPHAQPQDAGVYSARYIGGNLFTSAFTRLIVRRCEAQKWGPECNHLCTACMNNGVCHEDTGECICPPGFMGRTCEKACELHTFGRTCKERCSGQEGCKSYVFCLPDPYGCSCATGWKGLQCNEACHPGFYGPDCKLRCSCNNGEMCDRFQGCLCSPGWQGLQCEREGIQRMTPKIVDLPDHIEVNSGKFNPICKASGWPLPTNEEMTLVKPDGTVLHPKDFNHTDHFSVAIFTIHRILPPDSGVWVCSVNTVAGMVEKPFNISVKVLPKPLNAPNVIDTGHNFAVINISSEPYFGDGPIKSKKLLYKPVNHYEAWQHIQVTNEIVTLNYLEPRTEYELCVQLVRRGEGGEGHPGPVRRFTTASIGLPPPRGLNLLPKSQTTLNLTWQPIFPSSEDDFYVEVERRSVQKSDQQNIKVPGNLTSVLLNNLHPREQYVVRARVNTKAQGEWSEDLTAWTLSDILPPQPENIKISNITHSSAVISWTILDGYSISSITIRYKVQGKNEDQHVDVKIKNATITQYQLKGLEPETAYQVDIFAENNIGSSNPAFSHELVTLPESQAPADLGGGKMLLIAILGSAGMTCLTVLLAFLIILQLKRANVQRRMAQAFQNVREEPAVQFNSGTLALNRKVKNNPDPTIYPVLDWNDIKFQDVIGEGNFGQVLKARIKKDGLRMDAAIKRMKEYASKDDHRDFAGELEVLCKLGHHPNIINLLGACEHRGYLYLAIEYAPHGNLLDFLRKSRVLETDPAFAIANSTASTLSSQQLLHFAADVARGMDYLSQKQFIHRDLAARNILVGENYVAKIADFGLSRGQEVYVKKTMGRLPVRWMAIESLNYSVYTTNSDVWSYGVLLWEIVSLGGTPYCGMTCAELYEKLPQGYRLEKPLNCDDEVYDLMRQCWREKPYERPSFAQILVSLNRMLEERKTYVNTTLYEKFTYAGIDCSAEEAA

Turning to `CO[C@H]1[C@@H](OC)C[C@H](C)[C@@H](OC)C2=CC(=O)C=C(NC(=O)/C(C)=C/C=C/[C@H](OC)[C@@H](OC(N)=O)/C(C)=C/[C@@H]1C)C2=O`, the residual activity is 104% in experiment [1]; 85% in [2]; 97% in experiment [3]; 97% in [4]; 95% in experiment [5]; 84% in [6]. For the same molecule, the residual activity in experiment [7] turned out to be 101%; in experiment [8], 76%; in experiment [9], 90%; in experiment [10], 95%; in experiment [11], 100%; in [12], 88%. The residual activity was found to be 75% in experiment [13]; 89% in [14]; 84% in experiment [15]; 84% in experiment [16]; 76% in experiment [17]; 120% in experiment [18]. The residual activity turned out to be 118% in experiment [19] and 113% in [20].

Regarding `Cn1nc2c3c(cccc31)C(=O)c1ccccc1-2`, the residual activity in experiment [1] was 75%; in [2], 81%; in [3], 48%; in [4], 55%; in experiment [5], 95%; in [6], 84%. The residual activity came to 74% in experiment [7]; 91% in experiment [8]; 95% in [9]; 100% in experiment [11]; 79% in experiment [12]; 76% in experiment [13]. For the same molecule, the residual activity in experiment [14] was found to be 90%; in experiment [15], 69%; in experiment [16], 104%; in [17], 79%; in experiment [18], 46%; in experiment [19] it was 9%.

For the molecule `C[C@@H](N)[C@H]1CC[C@H](C(=O)Nc2ccncc2)CC1`, the residual activity came to 103% in experiment [1]; 101% in experiment [2]; 99% in [3]; 96% in experiment [4]; 120% in experiment [5]; 102% in [6]. Besides, the residual activity in experiment [7] is 120%; in experiment [8] it was 120%; in [9] it was 93%; in [10], 94%; in experiment [11], 97%; in [12], 90%. Further, the residual activity in experiment [13] was 99%; in experiment [14], 83%; in [15], 98%; in experiment [16], 84%; in experiment [17] it was 78%; in experiment [18] it was 112%. Besides, the residual activity in experiment [19] stood at 105%; in [20], 106%.

Take `CC(=O)c1ccc(N2CCOCC2)cc1O`: the residual activity in experiment [1] is 105%; in experiment [2] it was 81%; in [5] it was 84%; in experiment [6] it was 104%; in experiment [8], 77%; in experiment [9] it was 103%. The residual activity in [10] was 95%; in experiment [11], 98%; in experiment [12] it was 94%; in experiment [13] it was 104%; in [14], 104%; in experiment [15] it was 91%. For the same molecule, the figures for the residual activity in experiment [16], in experiment [17] and in [20] were 79%, 83% and 84%, respectively.

Broadly, the residual activity is the signal under treatment as a percentage of the control signal.
